Test results: PubChem BioAssay (Tox21)
Records with an inconclusive call do not appear. Where a call stands in place of a potency, no number is given. Values without a mark were called inactive. Calls of active or inactive are those of the source. Calls come from the whole dose curve; as a rule, active = well fitted cell-killing curve with a large enough effect in the repeat runs; inconclusive = weak or mixed curves, or effect the other way; inactive = flat fitted curve, though single readings scatter.

Assay: qHTS RealTime-Glo MT Cell Viability Assay in HEK293 cells - 8 hour (AID 1224887); note: nearly all actives have a fitted effect of over 50% in size; for activity change, negative = cytotoxicity: top concentration of the series differs between compounds
Conditions: RealTime-Glo luminescence; series mostly up to 76.8 µM
Excerpt: U.S. Tox21 Program National Center for Advancing Translational Sciences [NCATS] NIH Chemical Genomics Center [NCGC] U.S. Environmental Protection Agency [EPA] National Institutes of Environmental Health Sciences [NIEHS] National Toxicology Program [NTP] U.S. Food and Drug Administration [FDA] Tox21 Assay Overview: Measure of cell viability is critical in the cell-base assay. Analysis of cell viability is necessary for the characterization of cell responses to cytotoxic drugs and environmental stress. A RealTime-Glo MT Cell Viability Assay to monitor cell viability in real time of continues cell culture during 40 hours of compound treatment was used to screen Tox21 10K library compounds in Hek293 cells. The RealTime-Glo MT Cell Viability Assay is a nonlytic, homogeneous, bioluminescent method to measure cell viability in real time using a simple, plate-based method. The assay involves adding NanoLuc luciferase and a cell-permeant prosubstrate to cells in culture. Viable cells reduce the proprietary prosubstrate to generate a substrate for NanoLuc luciferase. This substrate diffuses from cells into the surrounding culture medium, where it is rapidly used by the NanoLuc Enzyme to produce a luminescent signal. The signal correlates with the number of viable cells, making the assay well suited for cytotoxicity studies.
Tox21 Assay Protocol Summary: The mixture of Hek293 cell suspension and reagents were dispensed at 600cells/6 ul/well in 1536-well tissue culture treated black solid bottom plates using a Multidrop dispenser. After the assay plates were incubated at a 37 C/5% CO2 incubator for 5 hours, 23 nL of compounds dissolved in DMSO, positive and negative controls was transferred to the assay plate by a pintool work station. The plates were incubated at 37 C for 40 hours. The luminescence intensity were measured at 0h, 8h, 16h, 24h, 32h and 40h time points using ViewLux plate reader during compound treatment.
Potency is the fitted concentration of half-maximal effect.

Compound	Potency	activity change, negative = cytotoxicity
CCCCCCCCSCCO	inactive	
Cc1cc(OI)c(C(C)C)cc1-c1cc(C(C)C)c(OI)cc1C	inactive	
CCCCCCOC(=O)CCCCCCCC(=O)OCCCCCC	inactive	
COc1ccc([C@@H]2Sc3ccccc3NC(=O)[C@@H]2O)cc1	inactive	
Cc1ccc(S(=O)(=O)NC2CCCCC2)cc1	inactive	
CCC(C)(C)C1CCC(O)CC1 (stereo not given)	inactive	
Nc1ccc(C(=O)OCCCOC(=O)c2ccc(N)cc2)cc1	43.6 µM (active)	
[O]=[Bi]		1.28% [at 6.97 µM]
CC1=CC(O)CC(C)(C)C1 (stereo not given)	inactive	
CCCCN(CCCC)CCCOC(=O)c1ccc(N)cc1	inactive	
CC(=O)N(c1onc(C)c1C)S(=O)(=O)c1ccc(N)cc1	inactive	
OCCSc1ccccc1	inactive	
CCC(C)=O	inactive	
Cc1cc(C(=C2C=CC(=Nc3ccc(S(=O)(=O)O)cc3S(=O)(=O)O)C=C2)c2ccc(Nc3ccc(S(=O)(=O)O)cc3)cc2)ccc1N	inactive	
CCC1(C)CC(=O)NC1=O (stereo not given)	inactive	
Nc1ccc(S(=O)(=O)O)c(N)c1	inactive	
COC(=O)CC(=O)C(C)(C)C	inactive	
CCC(C(=O)OCCN(CC)CC)c1ccccc1 (stereo not given)	inactive	
COCC(O)CO (stereo not given)	inactive	
CCc1cccc(N(C)C(N)=Nc2cccc3ccccc23)c1	inactive	

Compound	Potency	activity change, negative = cytotoxicity
CNC(=S)NC	inactive	
N#C[C@@H]1C[C@@H]2C[C@@H]2N1C(=O)[C@@H](N)C12CC3CC(CC(O)(C3)C1)C2	inactive	
CCC(C)(O)CCC=C(C)C (stereo not given)	inactive	
CO[Si](C)(OC)OC	inactive	
CC(C)CCCCCCOC(=O)CCCCC(=O)OCCCCCCC(C)C	inactive	
Oc1cc(O)c(Cl)cc1Cl	inactive	
CCCOCCOCCO	inactive	
O=C(O)c1ccc(CO)o1	inactive	
CC[C@H](NC(=O)c1cc(F)ccc1NS(=O)(=O)c1cccc2cccnc12)c1ccccc1	inactive	
COc1cc2c(cc1OC)-c1cc(=Nc3c(C)cc(C)cc3C)n(C)c(=O)n1CC2	inactive	
CC#N	inactive	
COc1cc2[nH]c(=O)[nH]c(=O)c2cc1OC	inactive	
C=CCNc1nc(NCC=C)nc(N2CCN(C(c3ccc(F)cc3)c3ccc(F)cc3)CC2)n1	inactive	
CCOC(=O)OCC	inactive	
CC(C)CCCC(=O)O	inactive	
C/C=C(\C)C(=O)OCCC(C)CCC=C(C)C (stereo not given)	inactive	
NCC1CCCC(CN)C1 (stereo not given)	inactive	
CCCCCCCCCCCC[N+](C)(C)CCCS(=O)(=O)[O-]	inactive	
C[C@]12CCC(=O)C=C1C=C[C@@H]1[C@@H]2CC[C@@]2(C)[C@H]1CC[C@@]21CCC(=O)O1	inactive	
CCN(CC)CCNC(=O)c1ccc(NC(C)=O)cc1	inactive	
